Laboratory results reported in PubChem BioAssay.
Calls of active or inactive are those of the source.

Tests used:
[1] = binders of probe aFSTL3 on microarray, primary screen, stem cell growth factor project, biochemical, small-molecule microarray, fluorescence 635/667 (AID 1064); conditions: higher = more signal;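 further: measures binding of the biotinylated anti-FSTL3 antibody to printed compounds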
[2] = binders from COS7 lysate, DM2A8 probe, primary screen, torsin A project, cell lysate, small-molecule microarray, fluorescence 635/667 (AID 1065); conditions: higher = more signal, COS7 lysate expressing mutant human TOR1A
[3] = binders of probe aFGF2 on microarray, primary screen, stem cell growth factor project, biochemical, small-molecule microarray, fluorescence 635/667 (AID 1067); conditions: higher = more signal;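 further: measures binding of biotinylated aFGF2 protein to printed compounds on slides; z-score merges feature fluorescence and signal-to-noise across triplicate slides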
[4] = binders of probe aFGF10 on microarray, primary screen, stem cell growth factor project, biochemical, small-molecule microarray, fluorescence 635/667 (AID 1071); conditions: higher = more signal;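 further: score merges 667 nm spot intensity and signal to noise from triplicate slides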
[5] = target: Neurogenic locus notch homolog protein 2 (Homo sapiens) (UniProt Q04721); experiment: Notch2 binders on small-molecule microarrays, primary screen, biochemical, small-molecule microarray, 635 nm fluorescence, stem cell growth factors (AID 1073); conditions: Notch2 binding, higher = more signal
[6] = target: Pro-neuregulin-1, membrane-bound isoform (Homo sapiens) (UniProt Q02297); experiment: NRG1 binders on small-molecule microarrays, primary screen, psychiatric disease protein project, biochemical, small-molecule microarray, fluorescence 635/667 (AID 1075); conditions: NRG1 binding, 635 nm fluorescence, higher = more signal;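 further: score combines 667 nm spot fluorescence with signal to noise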
[7] = test system: Neuregulin-1 EGF-like domain; experiment: binders of neuregulin-1 EGF-like domain, primary screen, biochemical, small-molecule microarray, 635 nm fluorescence (AID 1081); conditions: small-molecule microarray binding, higher = more signal;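 further: binding of the protein to compounds printed on small-molecule microarray slides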
[8] = FRG1 promoter luciferase signal modulators, primary screen, FRG1 inhibition for FSHD, cell-based, C2C12 myotubes, firefly/Renilla luciferase, luminescence (AID 1084); conditions: higher = more signal, called active from +8 up or from −8 down
[9] = binders of probe aFST on microarray, primary screen, stem cell growth factor project, biochemical, small-molecule microarray, fluorescence 635/667 (AID 1086); conditions: higher = more signal;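 further: score merges 667 nm fluorescence with signal-to-noise of each printed compound spot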
[10] = binders of probe aHhip on microarray, primary screen, stem cell growth factor project, biochemical, small-molecule microarray, fluorescence 635/667 (AID 1087); conditions: higher = more signal;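 further: score merges spot fluorescence at 667nm with spot signal to noise ratio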

Sequence of Pro-neuregulin-1, membrane-bound isoform (Homo sapiens) (Q02297 whole entry, looked up, the tested form may be a part, canonical isoform): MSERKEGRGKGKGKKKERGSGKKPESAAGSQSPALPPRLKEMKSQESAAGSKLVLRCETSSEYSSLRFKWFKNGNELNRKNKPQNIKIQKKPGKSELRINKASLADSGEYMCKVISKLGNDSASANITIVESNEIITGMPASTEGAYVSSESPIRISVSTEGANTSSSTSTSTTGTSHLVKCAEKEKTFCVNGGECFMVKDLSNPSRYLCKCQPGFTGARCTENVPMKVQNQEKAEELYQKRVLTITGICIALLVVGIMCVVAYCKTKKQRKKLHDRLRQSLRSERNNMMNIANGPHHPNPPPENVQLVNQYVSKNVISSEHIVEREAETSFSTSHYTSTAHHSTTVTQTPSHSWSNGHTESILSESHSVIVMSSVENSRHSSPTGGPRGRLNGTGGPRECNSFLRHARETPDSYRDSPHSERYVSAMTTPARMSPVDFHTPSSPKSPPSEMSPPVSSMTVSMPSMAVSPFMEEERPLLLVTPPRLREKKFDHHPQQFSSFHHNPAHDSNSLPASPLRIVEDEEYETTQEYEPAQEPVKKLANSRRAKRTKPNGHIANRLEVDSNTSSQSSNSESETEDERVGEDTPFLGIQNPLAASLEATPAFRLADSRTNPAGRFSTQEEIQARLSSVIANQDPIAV
Sequence of Neurogenic locus notch homolog protein 2 (Homo sapiens) (Q04721 whole entry, looked up, canonical isoform): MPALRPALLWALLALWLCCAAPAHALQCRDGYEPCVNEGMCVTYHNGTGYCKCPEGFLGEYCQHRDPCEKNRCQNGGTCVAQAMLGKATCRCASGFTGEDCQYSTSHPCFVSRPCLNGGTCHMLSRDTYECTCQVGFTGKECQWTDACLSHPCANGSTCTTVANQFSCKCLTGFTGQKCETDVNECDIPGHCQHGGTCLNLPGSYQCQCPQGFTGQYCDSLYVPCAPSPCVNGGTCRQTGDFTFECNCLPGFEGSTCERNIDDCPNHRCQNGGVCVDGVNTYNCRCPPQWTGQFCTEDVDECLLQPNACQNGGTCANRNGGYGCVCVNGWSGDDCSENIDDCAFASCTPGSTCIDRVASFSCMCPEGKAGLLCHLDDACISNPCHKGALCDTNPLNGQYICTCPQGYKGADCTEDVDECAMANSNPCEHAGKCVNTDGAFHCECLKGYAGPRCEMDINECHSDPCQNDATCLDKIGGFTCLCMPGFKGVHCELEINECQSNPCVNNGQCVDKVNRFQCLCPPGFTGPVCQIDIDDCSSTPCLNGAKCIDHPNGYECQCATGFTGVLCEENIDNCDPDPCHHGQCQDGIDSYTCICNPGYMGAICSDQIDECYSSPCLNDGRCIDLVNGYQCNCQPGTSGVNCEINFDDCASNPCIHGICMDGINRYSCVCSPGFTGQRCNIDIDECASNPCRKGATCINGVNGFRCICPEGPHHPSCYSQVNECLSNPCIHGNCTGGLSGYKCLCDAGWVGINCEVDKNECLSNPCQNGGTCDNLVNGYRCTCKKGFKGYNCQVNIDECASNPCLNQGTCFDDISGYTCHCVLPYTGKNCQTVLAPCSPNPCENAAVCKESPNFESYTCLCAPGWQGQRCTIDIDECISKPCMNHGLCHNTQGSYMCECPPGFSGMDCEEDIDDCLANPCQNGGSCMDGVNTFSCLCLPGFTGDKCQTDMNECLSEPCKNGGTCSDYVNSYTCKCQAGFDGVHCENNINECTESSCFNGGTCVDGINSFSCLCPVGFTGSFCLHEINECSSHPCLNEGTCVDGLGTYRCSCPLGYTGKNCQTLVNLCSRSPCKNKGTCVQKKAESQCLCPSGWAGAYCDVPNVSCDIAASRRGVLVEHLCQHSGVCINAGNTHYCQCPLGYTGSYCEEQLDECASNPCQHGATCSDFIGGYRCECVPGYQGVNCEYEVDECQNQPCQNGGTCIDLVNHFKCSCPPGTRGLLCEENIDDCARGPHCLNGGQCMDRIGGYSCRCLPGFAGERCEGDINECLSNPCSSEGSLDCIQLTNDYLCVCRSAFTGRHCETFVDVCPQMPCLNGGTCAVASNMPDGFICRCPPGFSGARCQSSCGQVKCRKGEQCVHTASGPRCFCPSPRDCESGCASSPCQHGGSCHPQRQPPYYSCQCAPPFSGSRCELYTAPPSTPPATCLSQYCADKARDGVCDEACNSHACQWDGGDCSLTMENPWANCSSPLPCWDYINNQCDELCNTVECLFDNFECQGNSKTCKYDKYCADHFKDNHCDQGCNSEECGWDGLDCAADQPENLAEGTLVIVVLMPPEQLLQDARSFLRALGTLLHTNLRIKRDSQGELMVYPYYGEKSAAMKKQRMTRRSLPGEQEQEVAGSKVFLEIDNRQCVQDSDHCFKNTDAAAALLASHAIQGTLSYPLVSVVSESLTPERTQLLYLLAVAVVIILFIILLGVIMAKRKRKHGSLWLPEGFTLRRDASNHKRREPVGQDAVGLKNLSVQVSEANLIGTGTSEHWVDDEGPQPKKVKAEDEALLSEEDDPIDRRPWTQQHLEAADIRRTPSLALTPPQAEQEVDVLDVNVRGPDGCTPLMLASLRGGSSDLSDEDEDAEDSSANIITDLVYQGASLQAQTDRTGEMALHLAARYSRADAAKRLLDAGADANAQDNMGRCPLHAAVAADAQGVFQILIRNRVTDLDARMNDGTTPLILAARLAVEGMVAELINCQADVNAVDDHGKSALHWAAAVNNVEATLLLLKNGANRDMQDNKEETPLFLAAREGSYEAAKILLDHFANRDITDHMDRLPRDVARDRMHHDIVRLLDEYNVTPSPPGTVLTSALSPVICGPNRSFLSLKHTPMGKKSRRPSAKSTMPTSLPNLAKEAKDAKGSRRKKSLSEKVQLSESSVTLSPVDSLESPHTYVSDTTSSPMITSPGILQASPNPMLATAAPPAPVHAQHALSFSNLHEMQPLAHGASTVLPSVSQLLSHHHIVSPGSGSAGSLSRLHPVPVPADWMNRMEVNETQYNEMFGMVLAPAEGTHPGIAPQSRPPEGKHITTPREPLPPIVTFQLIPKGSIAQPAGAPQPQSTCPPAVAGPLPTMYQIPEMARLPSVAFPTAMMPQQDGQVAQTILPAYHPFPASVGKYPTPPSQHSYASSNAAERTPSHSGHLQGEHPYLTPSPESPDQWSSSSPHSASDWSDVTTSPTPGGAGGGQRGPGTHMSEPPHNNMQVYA

Row | SMILES | composite z-score [1] | composite z-score [2] | composite z-score [3] | composite z-score [4] | composite z-score [5] | composite z-score [6] | composite z-score [7] | z-score [8] | composite z-score [9] | composite z-score [10]
1 | C=CCC(OC(C)=O)[C@@H]1[C@@H](N(Cc2cc3ccccc3o2)C(=O)c2ccc(-c3ccccc3)cc2)c2cc(OCCCO)ccc2N1C(=O)c1ccc2ccccc2n1 (stereo not given in full) | -0.128 | -0.0562 | -0.128 | 0.0599 | -0.234 | 0.0289 | -0.464 | -1.47 (inactive) | 0.268 | 0.417
2 | CCCC[C@H]1OB(O)C[C@H]2C1=C(COC)C[C@H]1C(=O)C=CC(=O)[C@H]12 | -0.54 | 0.007 | -0.0582 | 0.183 | 0.861 | -0.279 | -0.0265 | 0.254 (inactive) | 0.534 | 0.206
3 | O=c1cccc(-c2ccccc2C(F)(F)F)o1 | 0.912 | -0.0924 | 0.409 | -0.331 | -0.489 | -0.168 | 0.381 | 0.364 (inactive) | 0.862 | 0.173
4 | C=C(CC1([C@@H](NP(=O)(c2ccccc2)c2ccccc2)[C@H]2C[C@@H]2CCN(C(=O)OCC)S(=O)(=O)c2ccc(C)cc2)CC1)c1ccccc1 | 0.0862 | -0.163 | 0.226 | 0.821 | 1.67 | 1.38 | 1.12 | 0.894 (inactive) | 1.5 | 0.128
5 | CCCCC(O)C1C=CC2C(=O)NC(=O)C2N1Nc1ccccn1 (stereo not given) | -0.197 | -0.0611 | -0.0691 | 0.329 | 0.949 | 0.699 | 0.683 | 0.86 (inactive) | 0.0344 | -0.128
6 | [N-]=[N+]=NCc1ccccc1[C@H]1OC(c2ccc(OCCCO)cc2)=N[C@@]1(Cc1ccccc1)C(=O)N1CCOCC1 | -0.212 | 0.768 | 0.0232 | 1.15 | 1.71 | 1.39 | 1.21 | -0.868 (inactive) | 1.8 | -0.166
7 | N#Cc1ccc(C(O)C2C=CC3C(=O)N(c4ccccc4)C(=O)C3N2Nc2ccc([N+](=O)[O-])cc2)cc1 (stereo not given) | 0.561 | 0.31 | 0.139 | 0.863 | 1.58 | 1.77 | 1.28 | 0.498 (inactive) | 1.02 | -0.175
8 | CO[C@H]1O[C@H](CO)[C@@H](OC(=O)Nc2ccc3c(c2)OCO3)[C@@H]2OC(=O)[C@@H](Cc3ccccc3)C/C=C/C[C@H](Cc3ccccc3)C(=O)O[C@@H]12 | -0.276 | -0.0172 | 0.0631 | 0.984 | 1.12 | 0.995 | 0.976 | -0.277 (inactive) | 0.508 | 0.0373
9 | C=C(CCCC)C(=O)CC[C@H](OC(C)=O)c1ccccc1OCCO | -0.327 | -0.0867 | -0.0471 | 0.776 | 0.435 | 0.898 | -0.0255 | -0.881 (inactive) | 0.167 | -0.358
10 | Cc1ccc(S[C@]2(C(=O)NCCCN(C)C)CC(=O)N(Cc3ccccc3Cl)[C@@H]2c2ccc(CO)cc2I)cc1 | 1.23 | -0.42 | -0.0996 | -0.855 | -1.17 | 1.07 | 0.801 | -1.4 (inactive) | 0.141 | -0.0346
11 | CN1C(=O)[C@]2(CCS(=O)(=O)c3ccccc3)N=C(c3ccc(OCCCO)cc3)O[C@@H]2c2ccccc21 | 0.511 | 0.485 | -0.0984 | 0.255 | 0.768 | 1.75 | 1.41 | -0.34 (inactive) | 0.135 | 0.238
12 | CN(C)CCCCNC(=O)[C@H]1C[C@H]2C(=O)NCC(=O)N2[C@H]1c1cccc(OCCO)c1 | -0.295 | -0.0314 | -0.155 | -0.224 | -0.342 | 0.401 | 1.19 | 0.836 (inactive) | -0.324 | -0.485
13 | C[C@]1(C(=O)NCC(F)(F)F)c2ccccc2C(=O)N(Cc2ccc(OC(F)(F)F)cc2)[C@H]1c1ccc(CO)cc1 | -0.303 | 0.67 | -0.0757 | 0.198 | -0.298 | 0.0763 | 0.531 | -3.89 (inactive) | -0.209 | -0.0645
14 | CC(C)=CCN(C(=O)C#Cc1ccccc1)[C@H](CO)c1ccccc1 | -0.591 | 0.645 | -0.0692 | 0.118 | 0.248 | -0.141 | 0.283 | -5.11 (inactive) | 0.223 | -0.0994
15 | CC(C)CNC(=O)[C@@H]1c2ccccc2C(=O)N(Cc2ccccc2)[C@H]1c1ccc(CO)cc1 | 1.12 | 0.886 | 0.0173 | -0.0403 | -1.04 | 0.935 | 0.76 | -0.504 (inactive) | -0.469 | -0.118
16 | COCCOC(=O)N1C(=O)[C@@]2(c3cc(C#CC4(O)CCCCCC4)ccc31)[C@H](c1ccc(OCCO)cc1)N1[C@H](c3ccccc3)[C@H](c3ccccc3)OC(=O)[C@H]1[C@@H]2C(=O)N1CCCCCCC1 | 1.81 | 0.437 | 0.466 | 0.276 | 1.25 | 1.77 | 1.29 | 0.222 (inactive) | 2.41 | 2.99
17 | COCCOC(=O)N1C(=O)[C@@]2(c3cc(C#CC4=CCCCC4)ccc31)[C@H](C(=O)N1CCN(c3ncccn3)CC1)[C@H]1C(=O)O[C@H](c3ccccc3)[C@H](c3ccccc3)N1[C@@H]2c1ccccc1OCCO | -0.285 | 0.943 | 0.0346 | 0.616 | 0.793 | 0.591 | 1.15 | 1.45 (inactive) | 0.636 | -0.0237
18 | CCOC(=O)C[C@H]1[C@H](OC(=O)c2ccc(-c3ccccc3)cc2)[C@@H](NC(=O)c2ccc3ccccc3c2)c2cc(OCCCO)ccc2N1C(=O)c1ccccc1 | -0.211 | -0.0761 | -0.0692 | 0.557 | 0.736 | -0.0077 | 0.627 | -0.182 (inactive) | 0.412 | -0.0115
19 | COCCCN1C(=O)[C@@]2(Cc3ccccc31)c1ccccc1C(=O)N(Cc1ccccc1OC)[C@H]2c1ccc(CO)cc1 | 0.303 | -0.457 | -0.122 | -0.279 | -0.228 | 0.731 | -0.944 | -0.193 (inactive) | 0.023 | -0.181
20 | COC(=O)[C@@]1(CCS(=O)(=O)c2ccccc2)N=C(c2ccc(OCCCO)cc2)O[C@H]1c1ccccc1N=[N+]=[N-] | -0.0367 | 0.35 | -0.051 | 0.207 | 1.05 | 0.573 | 1.21 | -2.34 (inactive) | 0.252 | -0.0346
21 | COc1ccc(C#Cc2ccc3c(c2)[C@]2(C(=O)N3)[C@H](C(=O)Nc3nc4ccccc4s3)[C@H]3C(=O)O[C@H](c4ccccc4)[C@H](c4ccccc4)N3[C@@H]2c2ccc(OCCO)cc2)cc1 | -0.113 | 1.45 | 0.0015 | 0.977 | 1.5 | 1.31 | 1.08 | 4.94 (inactive) | 0.349 | -0.216
22 | COC(=O)[C@@]1(Cc2ccc(F)cc2)[C@H]2c3cc(C(=O)N(C)C)n(CCO)c3C[C@H]2CN1C(=O)c1ccccc1 | 0.135 | -0.311 | 0.169 | 0.429 | 1.5 | 2.16 | 1.06 | -1.11 (inactive) | 0.433 | 0.218
23 | COC(=O)[C@@]1(Cc2ccc(F)cc2)[C@H]2c3cc(C(=O)N(C)C)n(CCN4CCOCC4)c3C[C@H]2CN1C(=O)c1ccccc1 | 0.59 | -0.141 | 0.0141 | 0.58 | 1.63 | 1.51 | 0.654 | 1.56 (inactive) | 0.416 | 0.664
24 | C=CC[C@@]1(C(=O)O)N=C(c2ccc(OCCCO)cc2)O[C@@H]1c1ccccc1CN=[N+]=[N-] | -0.232 | 0.334 | -0.0518 | 0.744 | 0.955 | 1.79 | 1.08 | 4 (inactive) | 0.0959 | -0.007
25 | CC=CC(O)C1C=CC2C(=O)N(C)C(=O)C2N1NC(=O)OC(C)(C)C (stereo not given) | -0.0303 | 0.371 | -0.072 | 0.488 | 1.16 | 0.746 | 1.09 | 0.282 (inactive) | 0.449 | 0.108
26 | COCCOC(=O)N1C(=O)[C@@]2(c3cc(C#CCC(C(=O)OC)C(=O)OC)ccc31)[C@H](C(=O)N1CCc3cc(OC)c(OC)cc3C1)[C@H]1C(=O)O[C@H](c3ccccc3)[C@H](c3ccccc3)N1[C@@H]2c1ccc(O)cc1 | -0.318 | 0.731 | 0.0732 | 0.858 | 1.54 | 0.729 | 1.23 | 0.217 (inactive) | 0.346 | -0.0459
27 | NCCCC[C@@H]1NC(=O)[C@H]2C[C@@H](C(=O)NCc3ccc(F)cc3)[C@@H](c3ccc(O)cc3)N2C1=O | 1.85 | 0.0239 | 0.113 | 0.492 | 0.531 | 2.12 | 1.3 | 5.15 (inactive) | 1.75 | 0.0947
28 | CCCCC(O)C1C=CC2C(=O)N(C)C(=O)C2N1Nc1ccccc1 (stereo not given) | 0.645 | 0.0873 | -0.0778 | 0.435 | 0.762 | 1.76 | 1.25 | 1.63 (inactive) | 0.632 | 0.128
29 | COC(=O)[C@@]1(CCC(=O)OC(C)(C)C)N=C(c2ccc(OCCCO)cc2)O[C@H]1c1ccccc1CN=[N+]=[N-] | 0.0643 | -0.13 | -0.12 | -0.191 | -0.066 | 0.118 | 0.148 | -2.14 (inactive) | -0.04 | 0.21
30 | CCOC(=O)C[C@H]1[C@H](OC(=O)c2ccc(-c3ccccc3)cc2)[C@@H](NC(=O)CC(C)C)c2cc(OCCCO)ccc2N1C(=O)Cc1ccc(OC)cc1 | 0.0706 | 0.445 | -0.0131 | 0.135 | 0.119 | 0.828 | -0.023 | -0.33 (inactive) | 0.367 | 0.77
